# Test results reported in PubChem BioAssay AID651661 (Broad Institute, 2012).
# Values joined by “and” are separate entries in the source; they are usually repeats but may differ in a detail not shown here. Equal entries are not always repeated. In all, about 350,000 compounds went through this assay and about 2,300 (0.66%) were called active. The sample holds actives, similar compounds and a random draw of the others, so the mix is not that of the screen.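 Rule for the calls: active = mean inhibition of at least 50% after viability correction, with every replicate also passing that limit; inconclusive = mean reaches 50% but only one of two replicates passes; inactive = the rest.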 Where a structure was tested more than once in an assay, its records may differ in their call.
# Assay: blockers of EWS/Fli transcriptional output – A673 cells, NR0B1 luciferase, luminescence, MLPCN library, primary screen (AID 651661);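 note: firefly luciferase signal divided by Alamar Blue viability fluorescence both relative to DMSO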
# Conditions: A673 NR0B1-luciferase reporter, viability-normalised; at 12.6 µM; stronger effect = higher value
row,SMILES,inhibition
1,CO[C@H](C(=O)N(C)C[C@@H]1OCc2ccccc2-c2c(n(C)c3ccccc23)C(=O)N([C@@H](C)CO)C[C@H]1C)c1ccccc1,8.3% (inactive)
2,O=C(NC[C@H]1CC[C@H]2[C@H](CN2Cc2cccc(Cl)c2)O1)C1CC1,5.25% (inactive)
3,S=C(NCc1ccc2c(c1)OCO2)NCc1ccco1,-23.2% (inactive)
4,CCC(C)Cn1c(O)cc2nn(-c3nc4ccccc4s3)c(=O)c-2c1C (stereo not drawn),64.5% (active)
5,O=C(CCl)Nc1cccc(CP(=O)(c2ccccc2)c2ccccc2)c1,28.2% (inactive)
6,C#CCNc1ccc(C(=O)OCC)cc1,-46.2% (inactive)
7,Cc1onc(-c2ccccc2)c1C(=O)N=C(N)c1ccc(Cl)cc1,-16.4% (inactive)
8,COc1ccccc1-n1ccnc1SCC(=O)NC(C)(C)C,0.699% (inactive)
9,CCCC(=O)N1CC2(C1)CN(C(=O)COC)[C@@H](CO)c1c2c2ccc(OC)cc2n1C,23.9% (inactive)
10,C[C@@H]1CN([C@H](C)CO)C(=O)c2cc(NC(=O)Nc3ccc(F)cc3)ccc2O[C@@H](C)CCCCO[C@@H]1CN(C)CC1CCCCC1,58.8% (active)
11,O=C(CC1CC1)N1[C@@H]2CN(S(=O)(=O)c3ccc(F)cc3)c3ccccc3[C@@H]2[C@@H]1CO,2.01% (inactive)
12,COc1ccc(-c2nc(-c3ccccc3)no2)c(OC)c1,77.6% (active)
13,CCNC(=O)C[C@@H]1CC[C@@H]2[C@@H](COc3ccc(NC(=O)Nc4ccccc4F)cc3C(=O)N2C)O1,-3.28% (inactive)
14,C[C@H](CO)N1C[C@H](C)[C@H](CN(C)Cc2ccc(C(F)(F)F)cc2)Oc2ccc(NC(=O)CCCCCC(=O)Nc3ccccc3N)cc2CC1=O,52.3% (active)
15,Cc1cccc(CNS(=O)(=O)c2ccc(-c3cnc(C4CC4)o3)cc2)c1,-1.32% (inactive)
16,COCC#Cc1ccc([C@H]2[C@H](CO)N3C(=O)CN(C(=O)Nc4ccccc4F)C[C@@H]23)cc1,2.04% (inactive)
17,C[C@@H]1CN([C@@H](C)CO)S(=O)(=O)c2ccc(-c3ccc(C(=O)N(C)C)cc3)cc2O[C@@H]1CN(C)C(=O)Cc1ccccn1,-2.65% (inactive)
18,CN(C)CCN1CCN(c2cc(-c3cccc(Cl)c3)nc3ccnn23)CC1,1.41% (inactive)
19,CC(C)C#Cc1ccc([C@H]2[C@@H](C#N)N(C(=O)CN(C)C)[C@H]2CO)cc1,2.38% (inactive)
20,C[C@H](CO)N1C[C@H](C)[C@@H](CN(C)C(=O)Nc2ccc(F)cc2)OCCCC[C@H](C)Oc2ccc(NC(=O)c3ccncc3)cc2C1=O,-7.08% (inactive)
21,Cc1nc(N2[C@H](CO)[C@H](c3ccccc3)[C@H]2CNCC2CCCCC2)sc1C,-4.86% (inactive)
22,CCOc1ccc(C(=O)Nc2ccc(CN3CCOCC3)cc2)cc1Cl,-7.97% (inactive)
23,N#C[C@@H]1[C@@H](c2ccc(C#Cc3cccc(F)c3)cc2)[C@H](CO)N1C(=O)C1CCOCC1,-36% (inactive)
24,C[C@@H]1CN([C@@H](C)CO)C(=O)c2cc(NS(=O)(=O)c3ccccc3)ccc2O[C@@H]1CN(C)Cc1ccc(C(=O)Nc2ccccc2N)cc1,57.5% (active)
25,O=C(C1CC(=O)N(C2CCCCC2)C1)N1CCN(c2ccccc2)CC1 (stereo not drawn),2.44% (inactive)

row,SMILES,inhibition
1,C[C@@H]1CCCCO[C@@H](CN(C)Cc2ccncc2)[C@H](C)CN([C@H](C)CO)C(=O)c2cc(NC(=O)CCC(F)(F)F)ccc2O1,-2.85% (inactive)
2,C[C@H](CO)N1C[C@H](C)[C@H](CN(C)CC2CCCCC2)Oc2ccc(NC(=O)CCCCCC(=O)Nc3ccccc3N)cc2CC1=O,51.8% (active)
3,CCNC(=O)Nc1ccc2c(c1)C(=O)N(C)[C@@H]1CC[C@@H](CC(=O)NC3CCCCC3)O[C@H]1CO2,6.61% (inactive)
4,CC(C)(C)OC(=O)N(Cc1ccccc1)Cc1ccc(OCc2cccc(NC(=O)c3ccccc3)c2)cc1,11.8% (inactive)
5,CC(C)NC(=O)N1C[C@@H]2[C@H](c3ccccc31)[C@@H](CO)N2Cc1ccc(Cl)cc1,14.5% (inactive)
6,COC(=O)C(CC#Cc1ccc2c(c1)[C@]1(C(=O)N2)[C@H](c2ccc(O)cc2)N2[C@H](c3ccccc3)[C@H](c3ccccc3)OC(=O)[C@H]2[C@@H]1C(=O)NC[C@H](O)c1ccccc1)C(=O)OC,-4.53% (inactive)
7,CN(C)CCCNC(=O)C[C@H]1CC[C@H]2[C@@H](COC[C@H](O)CN2CC2CCCCC2)O1,-0.386% (inactive)
8,Cc1cccc(N(C)C(=O)c2cc3c(=O)[nH]c4ccc(C)cc4c3s2)c1,65% (active)
9,COc1cc(Cn2c3ccc(NC(=O)CC(C)c4ccccc4)cc3c(=O)n2C)ccc1F (stereo not drawn),11% (inactive)
10,Cc1ccccc1-c1ccc([C@H]2[C@@H](CO)N3C(=O)CN(C(=O)c4ccncc4)C[C@H]23)cc1,0.78% (inactive)
11,CCOc1ccc(CCN2C(=O)c3cccnc3C2=O)cc1OCC,9.92% (inactive)
12,C[C@H](CO)N1C[C@H](C)[C@@H](CN(C)CC2CC2)Oc2ccc(NS(=O)(=O)c3cn(C)cn3)cc2CC1=O,-13.9% (inactive)
13,Cc1cccc(CS(=O)(=O)c2ncc(Cl)c(C(=O)Nc3ccc(F)cc3)n2)c1,60.6% (active)
14,CCOC(=O)c1cccc(NC(=O)CCOc2ccccc2)c1,-49.3% (inactive)
15,COc1ccc(CNC(=O)C[C@@H]2C=C[C@@H](NC(=O)c3ccc4c(c3)OCO4)[C@@H](CO)O2)cc1,-0.519% (inactive)
16,CCNC(=O)[C@H]1[C@H](CO)[C@H]2Cn3c(ccc(-c4cccc(OC)c4)c3=O)[C@H]2N1Cc1nccs1,2.22% (inactive)
17,N#Cc1cccc(-c2ccc(C3[C@H]4CNC[C@@H]3N4S(=O)(=O)c3ccc(-c4ccccc4)cc3)cc2)c1 (stereo partly drawn),3.68% (inactive) and -7.87% (inactive)
18,CCS(=O)(=O)Nc1ccc2c(c1)C(=O)N(C)[C@H]1CC[C@H](CC(=O)Nc3ccccc3)O[C@@H]1CO2,-5.08% (inactive)
19,CC(C)NC(=O)Nc1ccc2c(c1)C(=O)N([C@@H](C)CO)C[C@H](C)[C@H](CN(C)C(=O)c1ccccc1)OCCCC[C@@H](C)O2,5.19% (inactive)
20,COc1ccccc1S(=O)(=O)N1C[C@@H]2N[C@H](C1)C2c1ccc(-c2cccc(C)c2)cc1 (stereo partly drawn),61.1% (active) and 2.71% (inactive)
21,C[C@@H]1CCCCO[C@H](CN(C)CC2CCCCC2)[C@H](C)CN([C@H](C)CO)C(=O)c2cc(NC(=O)Nc3ccc(F)cc3)ccc2O1,-1.9% (inactive)
22,CNC(=O)C[C@@H]1CC[C@H]2[C@@H](COc3ccc(NC(=O)NCc4ccccc4)cc3C(=O)N2C)O1,-5.62% (inactive)
23,Cc1nnc(NC(=O)C(c2ccccc2)c2ccccc2)s1,11.8% (inactive)
24,COc1cccc(CNC(=O)c2nnn(CC(=O)Nc3cc(Cl)ccc3C)c2N)c1,2.98% (inactive)
25,CO[C@H]1CN(C)C(=O)c2cc(NS(=O)(=O)c3ccccc3)ccc2OC[C@H](C)N(C(=O)NC(C)C)C[C@@H]1C,-7.63% (inactive)

row,SMILES,inhibition
1,Cc1noc(C)c1NC(=O)Nc1ccc2c(c1)CC(=O)N([C@H](C)CO)C[C@@H](C)[C@@H](CN(C)Cc1ccncc1)O2,-1.93% (inactive)
2,COc1cc(/C=C(/NC(=O)c2ccc(Cl)cc2Cl)C(=O)O)cc(OC)c1OC,11.1% (inactive)
3,C[C@H]1CN([C@@H](C)CO)C(=O)Cc2cc(NC(=O)CCCCCC(=O)Nc3ccccc3N)ccc2O[C@@H]1CN(C)Cc1ccncc1,-9.64% (inactive)
4,Cc1noc(C)c1NC(=O)Nc1ccc2c(c1)CC(=O)N([C@H](C)CO)C[C@@H](C)[C@@H](CN(C)Cc1ccc(C(F)(F)F)cc1)O2,7.38% (inactive)
5,CC[C@]1(O)C[C@@H]2CN(CCc3c([nH]c4ccccc34)[C@@](C(=O)OC)(c3cc4c(cc3OC)N(C)[C@H]3[C@@](O)(C(=O)OC)[C@H](OC(C)=O)[C@]5(CC)C=CCN6CC[C@]43[C@@H]65)C2)C1,63% (active)
6,C[C@@H]1CCCCO[C@H](CN(C)CC2CC2)[C@@H](C)CN([C@H](C)CO)C(=O)c2cc(NC(=O)Nc3ccc(F)cc3)ccc2O1,-1.94% (inactive)
7,CN(C)c1ccc2c(c1)[C@@H]1C[C@@H](CC(=O)NCc3ccccn3)O[C@H](CO)[C@@H]1O2,-4.51% (inactive)
8,C[C@H]1CN([C@@H](C)CO)S(=O)(=O)c2ccc(C3=CCCCC3)cc2O[C@@H]1CN(C)Cc1ccccc1,23.9% (inactive)
9,Cc1ccc(S(=O)(=O)Nc2ccc3c(c2)C(=O)N([C@@H](C)CO)C[C@@H](C)[C@@H](CN(C)Cc2ccc(C(=O)Nc4ccccc4N)cc2)O3)cc1,51.7% (active)
10,COc1ccc(CN(C)C[C@H]2OCCCC[C@H](C)Oc3ccc(NS(C)(=O)=O)cc3C(=O)N([C@H](C)CO)C[C@@H]2C)cc1,1.53% (inactive)
11,C[C@@H]1CN([C@H](C)CO)C(=O)Cc2cc(NC(=O)Nc3ccccc3)ccc2O[C@H]1CN(C)Cc1ccc(Cl)c(Cl)c1,9.7% (inactive)
12,Cc1ccc(CCC(=O)Nc2ncc(Cc3cc(Cl)ccc3Cl)s2)o1,54% (active)
13,CCS(=O)(=O)N1CC2(CN(C(=O)c3ccc(F)cc3)[C@H](CO)c3c2c2ccc(OC)cc2n3C)C1,-3.98% (inactive)
14,Cc1ccc(-c2nc3ccc(Br)cn3c2Cc2ccccc2C(F)(F)F)cc1,-71.5% (inactive)
15,CC(C)CNC(=S)Nc1ccc(F)cc1,86.6% (active)
16,CO[C@H]1CN(C)C(=O)c2ccc(NC(=O)NC(C)C)cc2OC[C@H](C)N(Cc2cncnc2)C[C@@H]1C,-9.44% (inactive)
17,COCC(=O)Nc1ccc2c(c1)OC[C@@H](C)N(CCc1ccccc1)C[C@H](C)[C@@H](OC)CN(C)C2=O,53.4% (active)
18,CO[C@@H]1CN(C)C(=O)c2cc(NC(=O)Nc3ccccc3F)ccc2OC[C@H](C)NC[C@H]1C,-10.4% (inactive)
19,C[C@@H]1CN([C@H](C)CO)C(=O)Cc2cc(NC(=O)C3CCCCC3)ccc2O[C@H]1CN(C)S(=O)(=O)c1ccc(Cl)cc1,4.11% (inactive)
20,NC(=O)c1ccc(NC(=O)COC(=O)c2c3c(nc4ccccc24)/C(=C\c2ccc4c(c2)OCO4)CCC3)cc1,-2.89% (inactive)
21,CCCNC(=O)N1CCC2(CC1)CN(C(=O)c1cccnc1)[C@@H](CO)c1[nH]c3cc(OC)ccc3c12,-3.43% (inactive)
22,COc1cccc(S(=O)(=O)N2C[C@@H]3N[C@H](C2)C3c2ccc(-c3cccc(C(=O)N(C)C)c3)cc2)c1 (stereo partly drawn),10.3% (inactive) and 3.54% (inactive)
23,Cc1nnc(NC(=O)CSc2nccn2-c2cccc(C)c2C)s1,60.5% (active)
